Percent Effect data for 8 compounds are collected here from ChEMBL document CHEMBL3988442, “University of Dundee, Small-Polar-MMV Screening Library” (2021).

Holding throughout (design): scale not given: direction of the effect not stated beside the values
Assay [1] addresses Protein translocase subunit SecA (Escherichia coli (strain K12)) (UniProt P10408). As to the kind of experiment: Assay to Identify E. coli SecA ATPase Inhibitors. In kind it is functional. Conditions: 30 µM.
Assay [2] addresses T1, Ubiquitin-activating enzyme e1, putative (Leishmania donovani (strain BPK282A1)) (UniProt E9BSI1).
T1 sequence (whole entry): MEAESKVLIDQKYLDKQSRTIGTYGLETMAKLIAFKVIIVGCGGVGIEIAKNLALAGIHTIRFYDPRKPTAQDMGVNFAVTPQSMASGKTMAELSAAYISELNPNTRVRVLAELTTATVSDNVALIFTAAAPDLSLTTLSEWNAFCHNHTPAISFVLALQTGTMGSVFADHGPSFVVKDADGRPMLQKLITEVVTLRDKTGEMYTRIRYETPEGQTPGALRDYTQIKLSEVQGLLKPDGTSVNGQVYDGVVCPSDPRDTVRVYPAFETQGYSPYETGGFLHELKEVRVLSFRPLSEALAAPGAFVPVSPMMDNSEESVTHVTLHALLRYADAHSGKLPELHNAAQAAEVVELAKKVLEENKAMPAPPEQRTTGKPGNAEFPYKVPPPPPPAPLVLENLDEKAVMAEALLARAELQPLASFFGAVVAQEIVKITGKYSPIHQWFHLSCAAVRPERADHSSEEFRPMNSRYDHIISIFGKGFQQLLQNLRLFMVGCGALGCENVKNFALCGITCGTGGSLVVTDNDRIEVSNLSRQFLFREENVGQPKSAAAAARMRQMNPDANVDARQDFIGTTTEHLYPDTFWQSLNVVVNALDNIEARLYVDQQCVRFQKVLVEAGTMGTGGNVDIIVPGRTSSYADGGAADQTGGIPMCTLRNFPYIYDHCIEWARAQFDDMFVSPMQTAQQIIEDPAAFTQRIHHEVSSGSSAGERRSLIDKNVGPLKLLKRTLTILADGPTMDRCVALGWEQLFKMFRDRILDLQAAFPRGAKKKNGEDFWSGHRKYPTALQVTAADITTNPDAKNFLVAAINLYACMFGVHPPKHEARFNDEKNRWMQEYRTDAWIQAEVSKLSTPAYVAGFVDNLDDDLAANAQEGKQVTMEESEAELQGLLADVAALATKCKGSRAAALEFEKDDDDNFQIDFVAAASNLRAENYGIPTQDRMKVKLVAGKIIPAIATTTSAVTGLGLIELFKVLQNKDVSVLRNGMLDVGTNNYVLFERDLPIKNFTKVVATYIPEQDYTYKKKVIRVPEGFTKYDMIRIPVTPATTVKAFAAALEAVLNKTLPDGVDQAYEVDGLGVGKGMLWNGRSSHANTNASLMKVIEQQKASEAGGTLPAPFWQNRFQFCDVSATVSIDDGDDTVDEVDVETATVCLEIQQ
As to the kind of experiment: Leishmania donovani Ubiquitin Activating Enzyme (LdE1). It is filed as functional. Conditions: 30 µM.

Assay [3] concerns the target AMP-activated protein kinase, AMPK (Homo sapiens) (UniProt P54646+O43741+P54619+Q9UGJ0+Q9Y478+Q13131+Q9UGI9). As to the kind of experiment: AMP-dependent Kinase enzyme assay. An in vitro enzyme assay that detects ADP turnover that is directly proportional to AMPK activity. This uses naive AMPK that is activated during the assay with MK-8722. Conditions: 30 µM. In kind it is functional.

Assay [4] deals with Sialic acid-binding Ig-like lectin 9 (Homo sapiens) (UniProt Q9Y336). As to the kind of experiment: Hs-Siglec9 ALPHAscreen SOP 20170721. Conditions: 10 µM. (In general: Bead proximity is the source of the signal in Alpha formats.)
Sequence of Sialic acid-binding Ig-like lectin 9 (Homo sapiens) (Q9Y336 whole entry): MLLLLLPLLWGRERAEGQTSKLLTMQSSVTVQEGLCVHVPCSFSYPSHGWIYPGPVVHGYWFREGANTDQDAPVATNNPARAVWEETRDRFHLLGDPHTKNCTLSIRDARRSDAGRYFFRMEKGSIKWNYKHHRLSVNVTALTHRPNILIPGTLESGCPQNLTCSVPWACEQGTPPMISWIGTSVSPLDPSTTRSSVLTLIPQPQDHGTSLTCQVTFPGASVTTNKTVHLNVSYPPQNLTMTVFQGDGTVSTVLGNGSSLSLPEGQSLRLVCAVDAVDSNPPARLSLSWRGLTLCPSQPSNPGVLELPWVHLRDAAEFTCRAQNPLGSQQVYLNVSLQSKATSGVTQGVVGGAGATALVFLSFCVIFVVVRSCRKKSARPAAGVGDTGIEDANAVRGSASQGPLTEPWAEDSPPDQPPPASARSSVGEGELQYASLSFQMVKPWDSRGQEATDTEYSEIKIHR
The subject of assay [5] is Trypanosoma cruzi. As to the kind of experiment: Trypanosoma cruzi phosphomannomutase and mannose-1-phosphate guanylyltransferase assay. It is filed as functional. The following applies: 10 µM.
Assay [6] deals with T2, Arginase-2, mitochondrial (Homo sapiens) (UniProt P78540).
T2 sequence (whole entry): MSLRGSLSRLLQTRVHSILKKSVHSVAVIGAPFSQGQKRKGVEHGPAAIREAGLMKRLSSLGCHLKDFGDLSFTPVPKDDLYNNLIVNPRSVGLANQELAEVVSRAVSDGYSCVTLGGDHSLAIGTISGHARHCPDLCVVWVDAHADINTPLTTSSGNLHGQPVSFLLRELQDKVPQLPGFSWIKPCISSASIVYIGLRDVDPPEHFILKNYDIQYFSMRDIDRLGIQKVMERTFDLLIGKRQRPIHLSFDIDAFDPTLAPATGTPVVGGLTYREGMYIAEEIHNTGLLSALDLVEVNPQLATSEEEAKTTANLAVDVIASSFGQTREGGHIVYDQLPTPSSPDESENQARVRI
As to the kind of experiment: in vitro enzyme assay to detect the production of urea directly proportional to the activity of Arginase II. Further: in the data most compounds retested in dose-response had high values. In kind it is functional. The following applies: 33.3 µM.

In assay [7] the target is T3, Proteasome subunit beta (Trypanosoma cruzi) (UniProt O96673).
T3 sequence (whole entry): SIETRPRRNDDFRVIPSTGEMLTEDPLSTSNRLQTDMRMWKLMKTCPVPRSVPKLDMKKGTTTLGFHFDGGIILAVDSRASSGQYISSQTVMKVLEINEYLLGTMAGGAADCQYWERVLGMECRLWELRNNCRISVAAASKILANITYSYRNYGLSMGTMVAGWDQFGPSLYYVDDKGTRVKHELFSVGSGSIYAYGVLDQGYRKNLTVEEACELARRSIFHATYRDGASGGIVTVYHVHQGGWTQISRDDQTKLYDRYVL
As to the kind of experiment: Trypanosoma cruzi proteasome chymotrypsin-like activity (TcProtChymo) assay. Further: in the data most compounds retested in dose-response had high values. In kind it is functional. Conditions: 9.37 µM.

For assay [8], the species on record is Homo sapiens. As to the kind of experiment: To identify inhibition of the IFN signalling (Jak-Stat) pathway via expression of an eGFP reporter gene under the control of an IFN-stimulated response element (ISRE) containing MxA promoter. It is filed as functional. Conditions: 30 µM.
The target in assay [9] is T4, Tyrosyl-tRNA synthetase, putative (Trypanosoma cruzi (strain CL Brener)) (UniProt Q4DSP6).
T4 sequence (whole entry): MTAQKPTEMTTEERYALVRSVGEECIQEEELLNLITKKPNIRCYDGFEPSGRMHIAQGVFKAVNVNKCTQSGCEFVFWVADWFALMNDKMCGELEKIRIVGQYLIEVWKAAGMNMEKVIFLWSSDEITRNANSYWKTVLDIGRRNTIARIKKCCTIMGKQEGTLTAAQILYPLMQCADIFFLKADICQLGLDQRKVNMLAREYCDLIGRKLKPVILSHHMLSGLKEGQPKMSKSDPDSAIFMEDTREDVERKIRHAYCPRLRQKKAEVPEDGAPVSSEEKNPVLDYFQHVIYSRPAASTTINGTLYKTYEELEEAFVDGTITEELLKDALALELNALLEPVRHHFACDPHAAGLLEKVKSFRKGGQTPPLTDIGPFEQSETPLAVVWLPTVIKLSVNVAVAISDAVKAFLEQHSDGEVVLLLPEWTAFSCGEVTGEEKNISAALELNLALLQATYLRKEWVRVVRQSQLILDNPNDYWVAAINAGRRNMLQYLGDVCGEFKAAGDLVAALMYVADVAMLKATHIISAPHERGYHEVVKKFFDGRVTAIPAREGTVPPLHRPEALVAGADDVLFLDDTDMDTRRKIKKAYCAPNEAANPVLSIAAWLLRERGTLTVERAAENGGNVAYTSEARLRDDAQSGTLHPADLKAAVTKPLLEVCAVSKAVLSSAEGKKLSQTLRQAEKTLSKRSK
As to the kind of experiment: Trypanosoma cruzi tyrosyl tRNA synthetase (TcYRS) _High Tyrosine SOP. Further: in the data most compounds retested in dose-response had high values. It is filed as functional. The following applies: 30 µM.

Assay [10] deals with T4, Tyrosyl-tRNA synthetase, putative (Trypanosoma cruzi (strain CL Brener)). As to the kind of experiment: Trypanosoma cruzi tyrosyl tRNA synthetase (TcYRS) SOP. Conditions: 30 µM. It is filed as functional.
The target of assay [11] is Chromo domain-containing protein 1 (Saccharomyces cerevisiae (strain ATCC 204508 / S288c) (Baker's yeast)) (UniProt P32657). As to the kind of experiment: ScCHD-1 Enzyme Inhibition Assay. Further: in the data most compounds retested in dose-response had high values. In kind it is functional. Conditions: 30 µM.
Sequence of Chromo domain-containing protein 1 (Saccharomyces cerevisiae (strain ATCC 204508 / S288c) (Baker's yeast)) (P32657 whole entry, the tested form may be a part): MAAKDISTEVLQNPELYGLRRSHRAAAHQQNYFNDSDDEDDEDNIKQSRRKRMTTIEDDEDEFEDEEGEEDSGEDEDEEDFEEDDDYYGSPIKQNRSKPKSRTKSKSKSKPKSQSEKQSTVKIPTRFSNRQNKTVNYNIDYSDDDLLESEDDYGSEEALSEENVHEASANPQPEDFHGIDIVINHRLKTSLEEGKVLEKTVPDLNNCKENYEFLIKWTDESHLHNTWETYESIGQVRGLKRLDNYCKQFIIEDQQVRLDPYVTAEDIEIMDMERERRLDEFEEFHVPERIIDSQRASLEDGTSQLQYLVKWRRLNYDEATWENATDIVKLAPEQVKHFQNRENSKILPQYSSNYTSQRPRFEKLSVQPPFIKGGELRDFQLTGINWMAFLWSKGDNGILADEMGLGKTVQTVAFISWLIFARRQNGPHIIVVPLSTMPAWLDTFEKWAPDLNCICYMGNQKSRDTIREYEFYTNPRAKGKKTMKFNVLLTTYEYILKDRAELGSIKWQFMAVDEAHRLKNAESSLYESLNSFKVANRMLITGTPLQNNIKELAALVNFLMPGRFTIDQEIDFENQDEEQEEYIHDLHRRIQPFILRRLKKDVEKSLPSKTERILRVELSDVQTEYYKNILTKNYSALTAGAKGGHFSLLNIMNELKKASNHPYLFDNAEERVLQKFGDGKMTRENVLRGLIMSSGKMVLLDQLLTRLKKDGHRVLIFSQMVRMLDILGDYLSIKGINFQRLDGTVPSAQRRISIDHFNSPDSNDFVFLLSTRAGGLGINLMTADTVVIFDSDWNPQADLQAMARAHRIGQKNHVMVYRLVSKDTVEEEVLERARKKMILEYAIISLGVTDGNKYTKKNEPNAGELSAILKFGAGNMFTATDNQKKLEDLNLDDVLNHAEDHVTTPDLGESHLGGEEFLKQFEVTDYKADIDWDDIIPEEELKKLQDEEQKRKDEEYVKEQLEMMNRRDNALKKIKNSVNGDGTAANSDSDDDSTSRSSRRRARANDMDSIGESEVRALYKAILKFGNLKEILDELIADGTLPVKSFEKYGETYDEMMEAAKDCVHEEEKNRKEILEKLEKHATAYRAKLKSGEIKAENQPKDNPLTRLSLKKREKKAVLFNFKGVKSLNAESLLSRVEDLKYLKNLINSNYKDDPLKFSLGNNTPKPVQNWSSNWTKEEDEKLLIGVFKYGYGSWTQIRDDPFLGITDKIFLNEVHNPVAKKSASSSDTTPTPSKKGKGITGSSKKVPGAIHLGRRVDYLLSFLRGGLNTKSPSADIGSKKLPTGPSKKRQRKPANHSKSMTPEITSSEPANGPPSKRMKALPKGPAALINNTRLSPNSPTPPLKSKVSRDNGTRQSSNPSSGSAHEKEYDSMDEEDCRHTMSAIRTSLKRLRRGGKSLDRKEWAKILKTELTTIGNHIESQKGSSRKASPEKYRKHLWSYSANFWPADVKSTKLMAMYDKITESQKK

For some of these results: Entries with a potency or affinity are not part of this list.

Sequence of Protein translocase subunit SecA (Escherichia coli (strain K12)) (P10408 whole entry): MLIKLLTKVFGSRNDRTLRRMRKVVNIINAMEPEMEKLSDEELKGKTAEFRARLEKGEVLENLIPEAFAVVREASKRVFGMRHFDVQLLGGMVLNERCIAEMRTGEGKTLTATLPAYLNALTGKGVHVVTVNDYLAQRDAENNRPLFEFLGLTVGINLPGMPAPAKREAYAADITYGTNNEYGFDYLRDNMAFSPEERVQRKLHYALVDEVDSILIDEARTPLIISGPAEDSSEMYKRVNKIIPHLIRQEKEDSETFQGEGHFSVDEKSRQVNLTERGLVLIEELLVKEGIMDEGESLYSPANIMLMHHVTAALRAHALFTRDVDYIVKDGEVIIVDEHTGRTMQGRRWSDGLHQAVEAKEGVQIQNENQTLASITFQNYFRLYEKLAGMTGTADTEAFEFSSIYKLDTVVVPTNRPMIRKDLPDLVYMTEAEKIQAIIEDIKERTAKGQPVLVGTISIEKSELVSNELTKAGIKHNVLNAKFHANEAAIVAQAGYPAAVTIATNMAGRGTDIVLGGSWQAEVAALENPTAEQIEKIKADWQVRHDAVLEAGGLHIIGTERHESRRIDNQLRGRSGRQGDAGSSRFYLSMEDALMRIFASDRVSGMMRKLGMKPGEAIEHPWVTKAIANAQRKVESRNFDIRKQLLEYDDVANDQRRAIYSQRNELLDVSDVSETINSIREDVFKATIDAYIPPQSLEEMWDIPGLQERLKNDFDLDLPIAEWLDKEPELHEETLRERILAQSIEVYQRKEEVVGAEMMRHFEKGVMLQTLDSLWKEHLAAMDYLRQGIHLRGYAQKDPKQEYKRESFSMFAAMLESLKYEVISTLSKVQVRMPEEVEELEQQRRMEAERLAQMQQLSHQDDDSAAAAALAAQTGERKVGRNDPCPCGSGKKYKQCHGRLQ

As for `Cc1cnn(CCNCC(=O)NCC2(c3ccccc3)CCC2)c1`, the Percent Effect in [1] is -3.26%; in assay [2], 10.4%; in assay [3], 0.236%; in assay [4], -13.1%; in [5] it was -5.19%; in [6] it was -3.58%. For the same compound, the Percent Effect in assay [7] was 12.4%; in assay [8] it was 11.5%; in assay [9] it was 12.4%; in assay [10], 14.1%; in [11], -19.9%.
For the compound `COc1ccc(CNCc2c(C)nn(C)c2N2CCOCC2)cc1`, the Percent Effect was -5.07% in [1]; 18.2% in assay [2]; -11.5% in [3]; 0.605% in assay [4]; 3.82% in [5]; 0.21% in [6]. Also, the Percent Effect was 14.5% in [7]; -34.5% in [8]; 8.57% in [9]; 21.2% in assay [10]; -13% in assay [11].
As for `c1csc(CN2CCO[C@H]3[C@H](OCCN4CCCC4)CC[C@@H]32)n1`, the Percent Effect in assay [1] was -4.05%; in assay [2], 7.79%; in assay [3], 0.971%; in assay [4], 16%; in assay [5] it was -0.885%; in assay [6], -57.9%. The Percent Effect was 8.15% in [7]; 10.2% in [8]; 2.15% in assay [9]; 11.1% in assay [10]; -0.273% in assay [11].
Regarding `O=C(c1cccs1)N1C[C@H]2CC[C@@]3(N=C(c4ccccc4)NC3=O)[C@H]2C1`, the Percent Effect is -1.64% in assay [1]; 7.79% in assay [2]; 0.0999% in assay [3]; 7.14% in assay [4]; -2.06% in assay [5]; -4.14% in assay [6]. Further, the Percent Effect in assay [7] is 13.3%; in assay [8] it was 9.87%; in assay [9] it was 1.07%; in assay [10], 13.6%; in [11], -0.884%.
On to `CC(C)CS(=O)(=O)CC(=O)N(C)Cc1ccc(OC(F)F)cc1`, for which the Percent Effect in assay [1] was -4.46%; in assay [2], 2.7%; in assay [3], 4.52%; in [4], -5.18%; in assay [5] it was -1.74%; in assay [6], 0.476%. Further, the Percent Effect is 15.2% in assay [7]; 12.9% in [8]; -0.529% in assay [9]; 9.76% in [10]; -2.02% in assay [11].
As to `Cc1cc(C)n(Cc2ccc(C(=O)NCCN3CCOCC3)cc2)n1`, the Percent Effect is -1.98% in assay [1]; 4.17% in [2]; -0.277% in assay [3]; -1.95% in [4]; 6.32% in assay [5]; -0.442% in assay [6]. Further, the Percent Effect is 19.6% in assay [7]; 5.69% in assay [8]; 7.37% in assay [9]; 7.69% in [10]; -6.36% in assay [11].
`COc1ccccc1[C@@H]1CN(C(=O)c2csc(C)n2)C[C@H]1C(=O)O`: the Percent Effect in assay [1] was -2.85%; in assay [2] it was 1.39%; in assay [3], -3.07%; in [4] it was -2.56%; in assay [5] it was -0.0972%; in [6], 5.3%. Moreover, the Percent Effect in assay [7] was 16.7%; in assay [8] it was -4.31%; in [9], 12.6%; in assay [10], 17.9%; in [11], -3.19%.
Turning to `O=C1[C@H]2CN(c3ncccn3)C[C@H]2CN1Cc1ccncc1`, the Percent Effect was -4.5% in assay [1]; -2.7% in assay [2]; 1.46% in [3]; -4.76% in [4]; -2.34% in [5]; -0.417% in assay [6]. Also, the Percent Effect in assay [7] was 3.97%; in assay [8] it was -1.92%; in assay [9] it was 3.96%; in assay [10], -3.66%; in assay [11], -3.35%.
